# Source: PubChem BioAssay
# HSF-1 act: increases HSF-1 driven luciferase reporter signal. NIH3T3-HGL HSF-1 luciferase reporter, MG132, 8 h; 100% = twice DMSO control signal. activation, % at 9 µM. 300,000 compounds, 1.7% hits. AID 504408;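 active = mean replicate activation of at least 50% with a set share of replicates each reaching 50%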;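 note: 0% = median of the neutral control wells and 100% = twice that signal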
# FXN GAA850 act: increases GAA850 frataxin promoter reporter activity; AID 540364; activation, % at 6 µM; HEK293 lucGAA850 FXN promoter luciferase reporter, 24 h; percent of 10 µM SAHA response; 360,000 compounds, 0.56% hits;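 active = activation above the average of all compounds screened plus 3 SD, cutoff fixed separately per campaign, cut at about 7.5% in these data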;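 note: 0% = DMSO wells and 100% = 10 µM SAHA wells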
# AHR act: activators of human aryl hydrocarbon receptor. P35869. AHR-responsive luciferase reporter cells, luminescence. AID 2796. activation, % at 5 µM. 320,000 compounds, 2.5% hits; in the data active = activation above about 47%;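 note: 0% = vehicle wells and 100% = reference agonist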
# HSF1 inhib: HSF1 inhibition; NIH3T3-HGL HSE-luciferase, MG132-induced, luminescence 8 h; active compounds read low; 300,000 compounds, 0.77% hits; activity change, negative = inhibition, % at 7.5 µM (by protocol);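 active = more than half of replicate wells show activity change below -50%, luminescence cut by over half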;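 note: luciferase reports HSF-1 transcriptional activity via heat shock element; 0% = median of DMSO wells and -100% = zero luminescence signal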
# GAA30 counter: activates GAA30 frataxin promoter, counter-screen for GAA850 activators; activation, % at 6 µM; shares compounds with FXN GAA850 act; 1,900 compounds, 66% hits; HEK293 lucGAA30 FXN promoter luciferase, 24 h; DMSO = 0%, 5 µM ipriflavone = 100%;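 active = mean activation above the mean of solvent-only control wells plus 3 SD, cut at about 22% in these data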;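 note: counterscreen of GAA850 promoter hits where activity marks nonselective or luminescence artifacts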
# FXN GAA850 conf: GAA850 FXN promoter activation confirmation; shares compounds with FXN GAA850 act; HEK293 lucGAA850 FXN promoter luciferase reporter, 24 h; 100% = activation by SAHA; activation, % at 6 µM; 1,900 compounds, 86% hits; AID 588351;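 active = mean activation above a set limit taken from the primary screen, cut at about 8% in these data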;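 note: 0% = DMSO wells and 100% = 10 µM SAHA wells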
# Starred values were filed as active, the others as inactive; nt = no result shown. Most compounds without a hit are left out; they make up all but 4.6% or so of the library.
SMILES,HSF-1 act,FXN GAA850 act,AHR act,HSF1 inhib,GAA30 counter,FXN GAA850 conf
O=C(CSc1ccc2ccccc2c1)NCCc1ccc(O)c(O)c1,11,13*,0,-3,43*,13*
COc1cc2ccccc2cc1C(=O)Nc1cc(C)ccn1,31,8.4*,56*,18,123*,39*
COCCOCCn1c(CCCO)nc2ccccc21,2,1,0,-6,nt,nt
CCOC(=O)CNC(=S)N(Cc1cccs1)C1CCCCC1,-4,8.0*,-6,0,13,9.2*
Cc1ccccc1OCC(=O)Nc1ccccc1-c1ccccc1NC(=O)COc1ccccc1C,8,15*,9,12,15,11*
CS(=O)(=O)NCCNc1ccc(C(F)(F)F)cc1[N+](=O)[O-],nt,2,2,nt,nt,nt
Cc1cc(Cl)n2c(nc3cc(F)c(F)cc32)c1C#N,179*,15*,nt,110,-51,29*
Nc1ccccc1Nc1cccc(C(F)(F)F)c1,3,8.7*,3,1,-1,9.6*
CCc1ccc(NC(=O)CCn2nc(C)c(S(=O)(=O)N3CCCCC3)c2C)cc1,31,7.6*,2,15,7,8.6*
COc1ccc(C(C)=O)cc1CSc1nnc(Nc2c(C)cccc2C)s1,9,1,7,10,nt,nt
CSc1ccc(CN(C)C(C)C(=O)NCc2ccccc2)cc1 (stereo unspecified),-1,1,3,2,nt,nt
CN1CCN(S(=O)(=O)c2cccc(C(=O)N(C)Cc3c(F)cccc3Cl)c2)CC1,nt,3,-2,nt,nt,nt
C[C@H](CO)N1C[C@H](C)[C@H](CN(C)S(=O)(=O)c2ccccc2)Oc2ccc(NC(=O)NC3CCCCC3)cc2CC1=O,nt,8.5*,-1,nt,22,9.2*
Cc1ccc(OCc2cc(C(=O)N3CC4C[C@@H]5CC3C[C@H](C4)C5)no2)cc1C,33,9.0*,13,31,97*,31*
CCS(=O)(=O)c1ncc(Cl)c(C(=O)Nc2ccc(C)cc2)n1,-98,19*,23,-98*,-61,1
Nn1cnc2c(ncn2C2OC(CO)C(O)C2O)c1=O (stereo unspecified),nt,13*,nt,nt,14,6
CC(C)(C)OC(=O)C[C@@H]1C/C=C\C[C@@H](CC(=O)NCCO)C(=O)N[C@H](C(C)(C)C)COC1=O,nt,-1,1,nt,nt,nt
N#Cc1c(N)n(C2CCCCC2)c2nc3ccccc3nc12,13,8.1*,3,0,4,18*
c1cn2c(Nc3ccc4c(c3)OCCO4)c(-c3ccc(N4CCOCC4)cc3)nc2cn1,-16,8.8*,23,3,56*,18*
Cc1ccc(C2=NS(=O)(=O)N(C)C(C(=O)NC(C)c3ccccc3)=C2)cc1 (stereo unspecified),13,0,0,5,nt,nt
N#Cc1ccccc1Cn1c(=O)oc2ccccc21,16,1,23,4,nt,nt
CC(=O)c1ccc(Nc2nc(-c3cccnc3)cs2)cc1,4,4,nt,14,nt,nt
O=S(=O)(NCCO)c1cccc2cccnc12,-1,14*,4,-6,20,5
CC(C)(C)c1ccc(OCc2ccc(C(=O)N3CCOCC3)o2)cc1,58*,8.4*,17,21,52*,24*
N#CC1(c2ccc(NC(=O)c3ccccc3)cc2)CCCC1,40,4,33,36,nt,nt
SMILES,HSF-1 act,FXN GAA850 act,AHR act,HSF1 inhib,GAA30 counter,FXN GAA850 conf
CCc1nn(C(CC)C(=O)NCCc2ccc(OC)cc2OC)c(=O)c2cc3occc3n12 (stereo unspecified),28,10*,7,12,13,9.5*
CCCCn1c(S(=O)(=O)O)nc2ccccc21,-9,2,-1,-2,nt,nt
COC(=O)c1ccccc1NC(=O)CCS(=O)(=O)c1cc2c(cc1C)NC(=O)CO2,0,1,9,0,nt,nt
O=C(N/N=C/C(Br)=C/c1ccccc1)c1cnccn1,259*,8.9*,2,166,107*,39*
C[C@@H]1COC(=O)[C@H](CC(=O)OC(C)(C)C)C/C=C\C[C@@H](CC(=O)N(CCO)Cc2ccccc2)C(=O)N1,nt,2,-1,nt,nt,nt
C=CCc1cc(/C=C/c2nc(O)c([N+](=O)[O-])c(=O)[nH]2)cc(OC)c1O,-1,-1,-1,-4,nt,nt
COCCSc1ccccc1C(=O)Nc1cc([N+](=O)[O-])ccc1OC,-2,1,24,-9,nt,nt
Cc1c(C(=O)NCc2ccco2)sc2nc(-c3ccccc3)cn12,8,18*,7,5,56*,29*
CC1=CC(C)=Nc2ccccc2N1,20,7.9*,11,-11,79*,18*
Cc1ccn2cc(-c3ccc(O)c(O)c3)nc2c1,11,11*,7,4,127*,48*
CCc1nc2sc(C#N)c(N)c2c2c1CCCC2,-8,10*,4,-13,14,14*
CCCc1cc(=O)[nH]c(SC/C=C/c2ccccc2)n1,14,2,0,12,nt,nt
Cc1ccccc1-n1c(=O)n(CCc2ccccc2)c(=O)c2[nH]cnc21,22,0,2,-5,nt,nt
COc1ccc(-c2nc(NCCCN(C)C)c3ccccc3n2)cc1,5,3,26,7,nt,nt
O=C(Nc1ncnc2sc3c(c12)CCCCC3)c1ccco1,-5,12*,0,1,7,4
COc1cccc(NC(=O)C2(C)CCN2C(=O)C2CCCCC2)c1 (stereo unspecified),nt,1,nt,nt,nt,nt
Fc1ccc(Nc2nc(-c3ccncc3)cs2)cc1,4,7.9*,12,6,89*,33*
CC(=Cc1ccccc1)C=C1SC(=S)N(CCCC(=O)Nc2ccc(C(=O)O)cc2)C1=O,nt,-3,nt,nt,nt,nt
CC(=O)c1cccc(Nc2nc(-c3ccccc3)cs2)c1,23,7.8*,56*,5,101*,28*
Cc1cc(O)ccc1N/C=C/c1onc(C)c1[N+](=O)[O-],1,9.1*,32,1,122*,39*
CCOC(=O)CCC(NC(=O)CCC(=O)NC(CCC(=O)OCC)C(=O)OCC)C(=O)OCC (stereo unspecified),-11,3,-1,-5,nt,nt
O=C(COc1ccccc1)Nc1ccccc1C(=O)NCc1ccco1,30,8.4*,3,16,41*,16*
Cc1cc(C)n(C(=O)c2ccc(NC(=O)C3COc4ccccc4O3)cc2)n1 (stereo unspecified),-12,-3,7,1,nt,nt
COc1cc2c(cc1OC)-c1cc(Nc3ccccc3)nc(=O)n1CC2,-2,4,-1,1,nt,nt
Cc1ccc(-c2nc(N3CCN(C)CC3)c3ccccc3n2)cc1,-7,6,19,-5,nt,nt
